Screen size: about 5,500 compounds; about 2,000 (36%) were called active. Not shown: some 18% with an inconclusive outcome. Rule as the data show it: active = normalized growth mostly below about 0.91 (no sharp cut-off); inconclusive = no clear call, values can overlap the other calls; inactive = mostly above about 0.92. This is one part of the list.
Assay: chemical genetic growth profiling, strain panel (AID 1159580);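 also: tested at 20 µM; growth read once vehicle control cultures reached saturation at 30 °C; 1 = growth at the plate median or of vehicle wells; lower values mean less growth of the strain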
Conditions: S. cerevisiae deletion strains, growth OD
[1] = locus YAR019C, strain CDC15, stronger effect = lower value
[2] = locus YBL105C, strain PKC1, stronger effect = lower value
[3] = locus YBR135W, strain CKS1, stronger effect = lower value
[4] = locus YBR136W, strain MEC1, stronger effect = lower value
[5] = locus YBR160W, strain CDC28, stronger effect = lower value
[6] = locus YDL017W, strain CDC7, stronger effect = lower value
[7] = locus YDL028C, strain MPS1, stronger effect = lower value
[8] = locus YDL101C, strain DUN1, stronger effect = lower value
[9] = locus YDL108W, strain KIN28, stronger effect = lower value
[10] = locus YDL132W, strain cdc53, stronger effect = lower value
[11] = locus YDL214C, strain PRR2, stronger effect = lower value
[12] = locus YDR052C, strain DBF4, stronger effect = lower value
[13] = locus YDR054C, strain cdc34, stronger effect = lower value
[14] = locus YDR226W, strain ADK1, stronger effect = lower value
[15] = locus YDR477W, strain SNF1, stronger effect = lower value
[16] = locus YER123W, strain YCK3, stronger effect = lower value
[17] = locus YER133W, strain GLC7, stronger effect = lower value
[18] = locus YFL009W, strain cdc4, stronger effect = lower value
[19] = locus YFL029C, strain CAK1, stronger effect = lower value
[20] = locus YFR003C, strain YPI1, stronger effect = lower value
[21] = locus YFR019W, strain FAB1, stronger effect = lower value
[22] = locus YFR028C, strain CDC14, stronger effect = lower value
[23] = locus YGR040W, strain KSS1, stronger effect = lower value
[24] = locus YGR052W, strain FMP48, stronger effect = lower value
[25] = locus YGR092W, strain DBF2, stronger effect = lower value
[26] = locus YHR030C, strain SLT2, stronger effect = lower value
[27] = locus YHR079C, strain IRE1, stronger effect = lower value
[28] = locus YHR082C, strain KSP1, stronger effect = lower value
[29] = locus YHR205W, strain SCH9, stronger effect = lower value
[30] = locus YIL147C, strain SLN1, stronger effect = lower value
[31] = locus YJL095W, strain BCK1, stronger effect = lower value
[32] = locus YJL128C, strain PBS2, stronger effect = lower value
[33] = locus YJL157C, strain FAR1, stronger effect = lower value
[34] = locus YJR016C, strain ILV3, stronger effect = lower value
[35] = locus YJR066W, strain TOR1 (second series), stronger effect = lower value
[36] = locus YJR066W, strain TOR1, stronger effect = lower value
[37] = locus YKL048C, strain ELM1, stronger effect = lower value
[38] = locus YKL067W, strain YNK1, stronger effect = lower value
[39] = locus YKL101W, strain HSL1, stronger effect = lower value
[40] = locus YKL193C, strain SDS22, stronger effect = lower value
[41] = locus YKL203C, strain TOR2, stronger effect = lower value
[42] = locus YLR113W, strain HOG1, stronger effect = lower value
[43] = locus YLR133W, strain CKI1, stronger effect = lower value
[44] = locus YLR403W, strain SFP1, stronger effect = lower value
[45] = locus YML070W, strain DAK1, stronger effect = lower value
[46] = locus YMR001C, strain CDC5, stronger effect = lower value
[47] = locus YMR205C, strain PFK2 (second series), stronger effect = lower value
[48] = locus YMR277W, strain FCP1, stronger effect = lower value
[49] = locus YNL006W, strain LST8, stronger effect = lower value
[50] = locus YNL020C, strain ARK1, stronger effect = lower value
[51] = locus YNL161W, strain CBK1, stronger effect = lower value
[52] = locus YNL183C, strain NPR1, stronger effect = lower value
[53] = locus YNL207W, strain RIO2, stronger effect = lower value
[54] = locus YNL222W, strain SSU72, stronger effect = lower value
[55] = locus YNL307C, strain MCK1 (second series), stronger effect = lower value
[56] = locus YOL078W, strain AVO1, stronger effect = lower value
[57] = locus YOL136C, strain PFK27, stronger effect = lower value
[58] = locus YOR061W, strain CKA2, stronger effect = lower value
[59] = locus YOR119C, strain RIO1, stronger effect = lower value
[60] = locus YOR231W, strain MKK1, stronger effect = lower value
[61] = locus YOR329C, strain SCD5, stronger effect = lower value
[62] = locus YPL031C, strain PHO85, stronger effect = lower value
[63] = locus YPL153C, strain RAD53, stronger effect = lower value
[64] = locus YPL204W, strain HRR25, stronger effect = lower value
[65] = locus YPL209C, strain IPL1, stronger effect = lower value
[66] = locus YPL256C, strain CLN2, stronger effect = lower value
[67] = locus YPR025C, strain CCL1, stronger effect = lower value
[68] = locus YPR106W, strain ISR1, stronger effect = lower value
[69] = locus YPR111W, strain DBF20, stronger effect = lower value
[70] = strain NNK1, stronger effect = lower value
[71] = strain TSCII, stronger effect = lower value

Measured: normalized growth

Cc1ccc2c(c1)CCCN2CC(=O)N(c1ccccc1)C1CCCCC1
active: [42] 0.836
inactive: [1] 0.989 | [2] 0.978 | [3] 0.986 | [4] 0.986 | [5] 0.978 | [6] 0.982 | [7] 0.994 | [8] 0.984 | [9] 0.986 | [10] 0.987 | [11] 0.943 | [12] 0.991 | [13] 0.975 | [14] 0.992 | [15] 0.951 | [16] 0.928 | [17] 0.951 | [18] 0.989 | [19] 0.986 | [20] 0.986 | [21] 0.961 | [22] 0.976 | [23] 0.923 | [24] 0.994 | [25] 0.948 | [26] 0.966 | [27] 0.965 | [28] 0.991 | [29] 0.991 | [30] 0.991 | [31] 0.965 | [32] 0.932 | [33] 0.944 | [34] 0.985 | [35] 0.928 | [36] 0.999 | [37] 0.945 | [38] 0.946 | [39] 0.912 | [40] 0.974 | [41] 0.999 | [43] 0.937 | [44] 0.935 | [45] 0.912 | [46] 0.991 | [47] 0.955 | [48] 0.99 | [49] 0.992 | [50] 0.943 | [51] 0.983 | [52] 0.941 | [53] 0.98 | [54] 0.983 | [55] 0.948 | [56] 0.99 | [57] 0.925 | [58] 0.956 | [59] 1 | [60] 0.907 | [61] 0.995 | [62] 0.95 | [63] 0.936 | [64] 0.957 | [65] 0.98 | [66] 0.884 | [67] 0.991 | [68] 0.97 | [69] 0.964 | [70] 0.973 | [71] 0.987

CCCc1cnc(N2CCN(CC(=O)N(c3ccccc3)C3CCCCC3)CC2)nc1
inactive: [1] 0.995 | [2] 0.985 | [3] 0.992 | [4] 0.985 | [5] 0.984 | [6] 0.991 | [7] 0.997 | [8] 0.986 | [9] 0.99 | [10] 0.992 | [11] 0.997 | [12] 0.989 | [13] 0.974 | [14] 0.985 | [15] 0.999 | [16] 0.997 | [17] 1 | [18] 0.989 | [19] 0.993 | [20] 0.988 | [21] 1 | [22] 0.999 | [23] 0.985 | [24] 1.09 | [25] 1 | [26] 1.05 | [27] 1.03 | [28] 1.09 | [29] 0.97 | [30] 0.99 | [31] 1.05 | [32] 0.985 | [33] 0.981 | [34] 1 | [35] 0.995 | [36] 1.07 | [37] 0.969 | [38] 1 | [39] 0.993 | [40] 0.99 | [41] 1.05 | [42] 0.949 | [43] 0.997 | [44] 0.977 | [45] 1.03 | [46] 0.991 | [47] 1.01 | [48] 0.994 | [49] 0.988 | [50] 0.997 | [51] 0.99 | [52] 1.04 | [53] 0.997 | [54] 0.995 | [55] 1 | [56] 0.994 | [57] 0.985 | [58] 1.01 | [59] 1.04 | [60] 0.992 | [61] 0.986 | [62] 1 | [63] 0.998 | [64] 0.981 | [65] 0.98 | [66] 0.968 | [67] 0.99 | [68] 0.979 | [69] 0.976 | [70] 0.99 | [71] 0.992
